The values that follow come from PubChem BioAssay (Tox21).

Assay [1] is described as follows: qHTS assay for small molecules that induce genotoxicity in human embryonic kidney cells expressing luciferase-tagged ATAD5 (AID 651632). Note: nearly all actives have a fitted effect of over 15% in size. A digest of the protocol: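 Genotoxicity read-out via ATAD5-luciferase: HEK293T cells, 16 hr compound incubation at 37C, Amplite detection.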
A short description of assay [2]: qHTS assay for small molecule agonists of the p53 signaling pathway - cell viability (AID 651633; calls by dose curve; note: nearly all actives have a fitted effect of over 30% in size; note: potency is the fitted concentration of half-maximal effect). A digest of the protocol:
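p53RE-bla cells, seeded at 4,000 per well and rested 5 h at 37 C/5% CO2, received compounds in DMSO for 16 h at 37 C. CellTiter-Glo was then added, and luminescence was read after 30 min at room temperature to gauge cytotoxicity.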

Assay [3] in a line: qHTS assay for small molecules that induce genotoxicity in human embryonic kidney cells expressing luciferase-tagged ATAD5 - cell viability (AID 651634; calls by dose curve; note: nearly all actives have a fitted effect of over 25% in size; note: potency is the fitted concentration of half-maximal effect). A digest of the protocol:
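Live-cell protease activity (CellTiter-Fluor, fluorescence) indicates viability. HEK293T cells with luciferase-tagged ATAD5; 15.5 hr compound treatment at 37C.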

Assay [4] in a line: qHTS assay for small molecule disruptors of the mitochondrial membrane potential - cell viability (AID 720634; calls by dose curve; note: nearly all actives have a fitted effect of over 20% in size; note: potency is the fitted concentration of half-maximal effect). The method in brief:
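Human hepatoma HepG2 cells were treated for 1 hr with test chemicals, then given m-MPI dye and CellTiter-Glo. Cell viability reflects luminescence proportional to cellular ATP.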

A short description of assay [5]: qHTS assay to test for compound auto fluorescence at 590 nm (red) in HepG2 cells (AID 720674). The method in brief:
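Rose Bengal sodium served as the red fluorophore standard. HepG2 monolayers (overnight attachment, MEM with 10% FBS) were exposed to test compounds for 1 hr at 37 C and read at Ex 540/Em 590 nm.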

Assay [6] is described as follows: qHTS assay to test for compound auto fluorescence at 535 nm (green) in HepG2 cells (AID 720675).
A short description of assay [7]: qHTS assay to test for compound auto fluorescence at 460 nm (blue) in HEK293 cells (AID 720678). The method in brief:
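Triamterene serves as the blue fluorophore standard. Compound signal at 405/460 nm is read in HEK293 wells (2,000 cells, 10% dialyzed FBS) after overnight treatment at 37C.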

A short description of assay [8]: qHTS assay to test for compound auto fluorescence at 590 nm (red) in HEK293 cells (AID 720679). A digest of the protocol: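 We plated HEK293 cells in 10% dialyzed FBS medium, let them adhere for 4-5 hr, then added 23 nL compound. Overnight at 37C and 5% CO2 preceded fluorescence measurement at 540/590nm.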
Assay [9] in a line: qHTS assay for small molecule disruptors of the mitochondrial membrane potential (AID 720635). Note: potency is the fitted concentration of half-maximal effect. The method in brief: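 HepG2 cells (2,000/well) attached overnight at 37C, then took compound for 1 hr at 37C, 5% CO2. Mito-MPS dye was added for 30 min; fluorescence was read at 490/535 nm (monomers) and 540/590 nm (aggregates).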
A short description of assay [10]: qHTS assay for small molecule agonists of the p53 signaling pathway (AID 651631; calls by dose curve; note: nearly all actives have a fitted effect of over 15% in size). The method in brief:
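Readout was fluorescence from the LiveBLAzer FRET substrate, applied for 2 h at room temperature after 16 h compound exposure at 37 °C. Cells were the p53RE-bla HCT-116 line, with beta-lactamase driven by p53 response elements.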

“And” between values parts separate entries of the source, which are not always exact repeats. Equal values may be shown once. Records with an inconclusive call do not appear. The source made the active and inactive calls. Unless noted, calls come from the whole dose curve; as a rule, active = well fitted curve in the direction sought with a large enough effect in the repeat runs; inconclusive = weak or mixed curves; inactive = no such curve, though single readings can be large; an effect the other way counts as inactive or inconclusive.

As to `CN[C@H]1CC[C@@H](c2ccc(Cl)c(Cl)c2)c2ccccc21`, the Potency result in assay [1], in assay [3], in [4], in [5], in assay [6] and in [7] was “inactive” throughout. Moreover, in assay [8], the Potency result is “inactive”. The Potency in [2] was 29.8 µM (active).
Take `C1CCC(C(CC2CCCCN2)C2CCCCC2)CC1` (stereo not drawn): the Potency entry in [1], in assay [5], in assay [7] and in assay [8] was “inactive” throughout. The Potency in assay [2] was 23.7 µM (active); in [3] it was 26.6 µM (active); in assay [9], 5.96 µM (active).
`Cc1cn([C@H]2C=C[C@@H](CO)O2)c(=O)[nH]c1=O`: the Potency entry in [1], in assay [2], in assay [3], in assay [4], in [9] and in assay [5] was “inactive” in each case. The Potency entry in assay [6], in assay [7] and in assay [8] was “inactive” throughout.
On to `CCCCCCCCCCCCCCCC[N+](C)(C)Cc1ccccc1`, for which the Potency entry in [1], in assay [5] and in [8] was “inactive” in each case. In addition, the Potency was 11.9 µM (active) and 35.5 µM (active) and 39.3 µM (active) in assay [2]; 29.8 µM (active) and 79.4 µM (active) in assay [3]; 26.6 µM (active) in assay [4]; 4.22 µM (active) and 10 µM (active) and 13.9 µM (active) in [9].
In the case of `F[B-](F)(F)F`, the Potency result in assay [1], in assay [3], in assay [4], in [9], in [5] and in assay [6] was “inactive” throughout. Besides, the Potency entry in [7] and in assay [8] was “inactive” throughout.
Consider `C1=CC2C3C=CC(C3)C2C1` (stereo not drawn), for which the Potency entry in assay [1], in assay [2], in [3], in assay [4], in assay [5] and in assay [8] was “inactive” each time.
Take `COc1cccc(O)c1O`: the Potency result in assay [10], in assay [4], in [5], in assay [7] and in assay [8] was “inactive” each time. Also, the Potency in [3] is 17.9 µM (active).
As to `Oc1ccccc1`, the Potency result in [10], in [2], in assay [3], in assay [4], in assay [9] and in assay [5] was “inactive” in each case. The Potency entry in [8] is “inactive”.
For the compound `CNNCc1ccc(C(=O)NC(C)C)cc1`, the Potency result in assay [10], in assay [2], in assay [3], in assay [5], in assay [6] and in assay [7] was “inactive” each time. Further, in assay [8], the Potency entry was “inactive”.
As to `CN1CCc2cccc3c2[C@H]1Cc1ccc(O)c(O)c1-3`, the Potency result in [1], in [2], in assay [3], in assay [4], in assay [9] and in [5] was “inactive” in each case. For the same compound, the Potency result in assay [6], in assay [7] and in assay [8] was “inactive” each time.
Regarding `CN(C)CCOC(C)(c1ccccc1)c1ccccn1` (stereo not drawn), the Potency result in [10], in assay [1], in assay [3], in assay [4], in assay [5] and in assay [6] was “inactive” in each case. Besides, the Potency entry in assay [7] and in assay [8] was “inactive” in each case.
`Cc1cccc(C)c1`: the Potency result in assay [1], in assay [2], in assay [3], in [4], in assay [9] and in assay [5] was “inactive” throughout. For the same compound, the Potency result in [6] and in assay [8] was “inactive” in each case.
Consider `Cn1c(=O)c2c(ncn2C)n(C)c1=O`, for which the Potency entry in assay [10], in [2], in assay [4], in assay [9], in [5] and in assay [6] was “inactive” in each case. Besides, the Potency entry in [7] and in [8] was “inactive” in each case.
Take `CN(C)C(=S)SC(=S)N(C)C`: the Potency entry in assay [10], in assay [1], in assay [4], in assay [5], in [6] and in assay [7] was “inactive” throughout. Further, the Potency entry in assay [8] is “inactive”. Besides, the Potency in [9] was 2.98 µM (active) and 28 µM (active) and 61.1 µM (active).
For `NC1CCCCC1`, the Potency entry in assay [1], in assay [3], in assay [4], in assay [9], in assay [5] and in assay [6] was “inactive” each time. In assay [8], the Potency result is “inactive”.
Regarding `O=C1c2c(O)cccc2Cc2cccc(O)c21`, the Potency entry in assay [10], in assay [1], in assay [3], in assay [4], in assay [5] and in assay [7] was “inactive” throughout. Further, the Potency result in assay [8] is “inactive”.
Take `CCCCOC(=O)c1ccc(O)cc1`: the Potency entry in assay [10], in [3], in [4], in assay [5], in assay [6] and in assay [8] was “inactive” each time. The Potency in assay [9] is 23.7 µM (active) and 9.81 µM (active) and 19.3 µM (active).
Take `COc1ccc2c(c1)c(CC(=O)O)c(C)n2C(=O)c1ccc(Cl)cc1`: the Potency result in [10], in assay [1], in [3], in assay [4], in assay [5] and in [6] was “inactive” each time. Moreover, in [8], the Potency entry is “inactive”.
Regarding `CN(N=O)C(=O)N[C@@H]1[C@@H](O)[C@H](O)[C@@H](CO)O[C@@H]1O`, the Potency result in [10], in assay [1], in assay [3], in assay [4], in assay [9] and in assay [5] was “inactive” throughout. Moreover, the Potency entry in [8] is “inactive”.
For the compound `CCCCCCCCCCCC[N+](C)(C)Cc1ccccc1`, the Potency entry in assay [1], in [4], in [5] and in assay [8] was “inactive” each time. Also, the Potency is 26.8 µM (active) and 74.5 µM (active) in assay [3]; 8.41 µM (active) and 19 µM (active) and 21 µM (active) in assay [9].
With `CC(C)NCC(O)c1ccc(O)c(O)c1` (stereo not drawn), the Potency result in assay [3], in assay [4], in assay [9], in assay [5], in assay [7] and in assay [8] was “inactive” in each case.
For the compound `CC(C)c1c(C(=O)Nc2ccccc2)c(-c2ccccc2)c(-c2ccc(F)cc2)n1CC[C@@H](O)C[C@@H](O)CC(=O)O`, the Potency result in [4], in [5], in assay [6], in [7] and in assay [8] was “inactive” throughout.
